From PubChem BioAssay (NCATS)
Active and inactive are the calls of the source. The call rests on the fitted dose curve; in most records, active means well fitted curve in the direction sought with a large enough effect; inconclusive means small, poorly fitted or top-dose-only effect, or another doubt; inactive means no such curve, though single readings can be large; an effect the other way counts as inactive or inconclusive.

Assay: Cellular Toxicity (caspase-3) SHSY5Y (AID 657)
Conditions: SH-SY5Y caspase-3 activation, DMSO zero, 10 µM staurosporine = 100%; series mostly up to 91.7 µM
How it was run: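 Luminescent Caspase-Glo 3/7 read-out, 1 hr room temperature, follows 16 hours of compound treatment of SH-SY5Y cells at 37 °C. Normalization: DMSO basal, 10 uM staurosporine as 100%; AC50 values from Hill-equation concentration-response fits.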

| SMILES | outcome |
| --- | --- |
| CCC1CO1 (configuration not stated) | inactive |
| FC(F)(F)c1cccc(Cl)c1 | inactive |
| O=Nc1ccc(NO)cc1 | inactive |
| CC(=O)Nc1ccc(C)cc1 | inactive |
| C=Cc1ccccn1 | inactive |
| CCNc1ccccc1 | inactive |
| Cc1ccccc1Br | inactive |
| O=C(O)CNC(=O)c1ccc([N+](=O)[O-])cc1 | inactive |
| CCCCC/C=C/C=C/C=O | inactive |
| C=C(C)C(=O)OCC(C)C | inactive |
| C[C@@H]1CC2(OC[C@]3(C)O[C@H]23)O[C@H]2C[C@@]3(C)[C@@H]4CC[C@H]5C(C)(C)C(O[C@@H]6OC[C@@H](O)[C@H](O)[C@H]6O)CC[C@@]56C[C@@]46CC[C@]3(C)[C@@H]12 (some centres not stated) | inactive |
| c1ccc2n[nH]nc2c1 | inactive |
| C/C=C1\CC2C=CC1C2 (configuration not stated) | inactive |
| CCC(O)C(C)(C)C (configuration not stated) | inactive |
| CCOC(=O)OCC | inactive |
| CC(=O)OCc1ccco1 | inactive |
| COc1ccccc1[N+](=O)[O-] | inactive |
| CCCCC(CC)COCC1CO1 (configuration not stated) | inactive |
| Cc1c(N)cccc1[N+](=O)[O-] | inactive |
| ClC/C=C/CCl | inactive |

| SMILES | outcome |
| --- | --- |
| N#CCc1ccccc1[N+](=O)[O-] | inactive |
| Cc1cccc(C)c1[N+](=O)[O-] | inactive |
| Cc1ccc2ccccc2c1[N+](=O)[O-] | inactive |
| CCCOCC(C)O (configuration not stated) | inactive |
| CSc1ccc(C=O)cc1 | inactive |
| CC(O)COC(C)(C)C (configuration not stated) | inactive |
| Fc1ccccc1 | inactive |
| NC(=O)NC(N)=O | inactive |
| C=CC(=O)NC(C)C | inactive |
| CCOC(=O)C(C)C(C)=O (configuration not stated) | inactive |
| O=C(O)c1ccc(Cl)cc1Cl | inactive |
| C=C(C)C1CC=C(C)C(OC(C)=O)C1 (configuration not stated) | inactive |
| O=C(O)c1ccccc1Cl | inactive |
| CCOCCOCC | inactive |
| CCCCCCCCN | inactive |
| CC(C)=CCC/C(C)=C/C=O | inactive |
| C/C=C(/C)C#N | inactive |
| CC(C)(c1cc(Br)c(OCC(Br)CBr)c(Br)c1)c1cc(Br)c(OCC(Br)CBr)c(Br)c1 (configuration not stated) | inactive |
| Cc1cc(C(=O)O)ccc1[N+](=O)[O-] | inactive |
| CN(C)CCCNCCCN | inactive |

Assay: Cellular Toxicity (caspase-3) BJ (AID 658)
Conditions: BJ fibroblasts, luminescence, normalized: DMSO 0%, staurosporine 100%; series mostly up to 91.7 µM
How it was run: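 Plated BJ cells (1000/well) rested 5 hr, received compound for 16 hr at 37 °C, then Caspase-Glo 3/7 reagent for 1 hr at room temperature before luminescence reading.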

| SMILES | outcome |
| --- | --- |
| CCC1CO1 (configuration not stated) | inactive |
| FC(F)(F)c1cccc(Cl)c1 | inactive |
| O=Nc1ccc(NO)cc1 | inactive |
| CCNc1ccccc1 | inactive |
| Cc1ccccc1Br | inactive |
| O=C(O)CNC(=O)c1ccc([N+](=O)[O-])cc1 | inactive |
| CCCCC/C=C/C=C/C=O | inactive |
| C=C(C)C(=O)OCC(C)C | inactive |
| C[C@@H]1CC2(OC[C@]3(C)O[C@H]23)O[C@H]2C[C@@]3(C)[C@@H]4CC[C@H]5C(C)(C)C(O[C@@H]6OC[C@@H](O)[C@H](O)[C@H]6O)CC[C@@]56C[C@@]46CC[C@]3(C)[C@@H]12 (some centres not stated) | inactive |
| c1ccc2n[nH]nc2c1 | inactive |
| C/C=C1\CC2C=CC1C2 (configuration not stated) | inactive |
| CCC(O)C(C)(C)C (configuration not stated) | inactive |
| CCOC(=O)OCC | inactive |
| CC(=O)OCc1ccco1 | inactive |
| COc1ccccc1[N+](=O)[O-] | inactive |
| CCCCC(CC)COCC1CO1 (configuration not stated) | inactive |
| Cc1c(N)cccc1[N+](=O)[O-] | inactive |
| ClC/C=C/CCl | inactive |
| N#CCc1ccccc1[N+](=O)[O-] | inactive |

| SMILES | outcome |
| --- | --- |
| Cc1cccc(C)c1[N+](=O)[O-] | inactive |
| Cc1ccc2ccccc2c1[N+](=O)[O-] | inactive |
| CCCOCC(C)O (configuration not stated) | inactive |
| CSc1ccc(C=O)cc1 | inactive |
| CC(O)COC(C)(C)C (configuration not stated) | inactive |
| Fc1ccccc1 | inactive |
| NC(=O)NC(N)=O | inactive |
| C=CC(=O)NC(C)C | inactive |
| CCOC(=O)C(C)C(C)=O (configuration not stated) | inactive |
| O=C(O)c1ccc(Cl)cc1Cl | inactive |
| C=C(C)C1CC=C(C)C(OC(C)=O)C1 (configuration not stated) | inactive |
| CCOCCOCC | inactive |
| CCCCCCCCN | inactive |
| CC(C)=CCC/C(C)=C/C=O | inactive |
| C/C=C(/C)C#N | inactive |
| CC(C)(c1cc(Br)c(OCC(Br)CBr)c(Br)c1)c1cc(Br)c(OCC(Br)CBr)c(Br)c1 (configuration not stated) | inactive |
| Cc1cc(C(=O)O)ccc1[N+](=O)[O-] | inactive |
| CN(C)CCCNCCCN | inactive |
